Consider 56 compounds from PubChem BioAssay AID463115 (University of Pittsburgh Molecular Library Screening Center, 2010).

Out of some 220,000 compounds screened, about 130 (0.059%) were called active. Cut-off read from the data, not from the text of the source: active = inhibition above about 25%; inactive = the rest. The full list was thinned out, with actives kept by preference.

In this test the target is Furin (Homo sapiens) (UniProt P09958). The experiment in a line: furin protease activity blockers – biochemical, fluorescence intensity, primary screen (AID 463115). The following applies: purified furin, fluorogenic substrate cleavage, stronger effect = higher value; at 30 µM unless noted.
Furin (Homo sapiens), sequence (P09958 108-714 limits assumed): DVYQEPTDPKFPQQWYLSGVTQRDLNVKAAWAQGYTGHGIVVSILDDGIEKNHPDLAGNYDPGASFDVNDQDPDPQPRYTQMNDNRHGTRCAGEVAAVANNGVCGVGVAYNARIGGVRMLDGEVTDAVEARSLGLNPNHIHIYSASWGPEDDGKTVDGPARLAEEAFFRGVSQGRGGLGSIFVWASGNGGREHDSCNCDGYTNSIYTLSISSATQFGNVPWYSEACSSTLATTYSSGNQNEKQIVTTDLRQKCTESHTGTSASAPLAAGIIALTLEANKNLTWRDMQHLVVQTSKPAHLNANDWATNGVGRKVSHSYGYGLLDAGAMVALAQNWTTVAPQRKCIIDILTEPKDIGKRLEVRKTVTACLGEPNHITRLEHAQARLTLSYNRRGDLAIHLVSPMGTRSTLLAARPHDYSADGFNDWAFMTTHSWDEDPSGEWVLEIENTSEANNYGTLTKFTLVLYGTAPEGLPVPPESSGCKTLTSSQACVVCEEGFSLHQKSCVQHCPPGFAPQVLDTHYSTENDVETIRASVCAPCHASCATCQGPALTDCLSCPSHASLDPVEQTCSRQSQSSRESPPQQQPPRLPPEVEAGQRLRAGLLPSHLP
Turning to `Cc1ccc(-n2c(SCC(=O)N/N=C/C=C/c3ccccc3[N+](=O)[O-])nc3ccccc3c2=O)cc1`, the inhibition (as a rule, the relative decrease from the control value, in per cent) is -14.5% (inactive).
`CC(C)(C)NC(=O)/C(=C/c1cccnc1)NC(=O)c1ccco1`: the inhibition is -17% (inactive).
Turning to `CC(C)Oc1ccccc1C(=O)NC(CO)C(=O)O` (stereo unspecified), the inhibition is -21.8% (inactive).
With `COc1ccc2c(CC(=O)OCC(=O)Nc3ccccc3[N+](=O)[O-])coc2c1`, the inhibition is -10.8% (inactive).
Regarding `Cc1cc(Nc2ccc(N3CCOCC3)cc2)c2cccc(C)c2n1`, the inhibition is 3.96% (inactive).
Regarding `Cn1c(=O)n(C)c2cc(NS(=O)(=O)c3ccc(F)cc3)ccc21`, the inhibition is -20.7% (inactive).
`Fc1ccccc1OCCCCn1cncn1`: the inhibition is -28.7% [at 20 µM] (inactive).
Consider `COC(=O)/C=C/C(=O)NCc1ccco1`, for which the inhibition was -23.2% [at 20 µM] (inactive).
As for `CSCC[C@H](NC(=O)OC(C)(C)C)C(=O)N/N=C/c1cc2ccc(C)cc2nc1Cl`, the figure is -14.1% (inactive).
In the case of `Cn1c(=O)c2c(ncn2CC(COCc2ccccc2Cl)OCc2ccccc2Cl)n(C)c1=O` (stereo unspecified), the inhibition was -9.34% [at 20 µM] (inactive).
The figure for `CC12CN3CCN(CC(C3)/C1=N\NC(=O)c1ccccc1N)C2` is -14.7% (inactive); for `NS(=O)(=O)c1ccc(NC(=O)COC(=O)c2ccco2)cc1` it is -19.1% (inactive); for `CC(=O)C1=C(C)NC(=O)NC1c1cc(Br)ccc1OCC#N` (stereo unspecified) it is -17.2% [at 20 µM] (inactive).
Regarding `CCOc1ncccc1C(=O)OCC(=O)NC1CC1`, the inhibition was -17.7% (inactive).
Consider `CC1=NN(C(=O)Cc2ccc(C)cc2)C(O)(c2cccnc2)C1` (stereo unspecified), for which the inhibition is -14% [at 20 µM] (inactive).
As for `COCCNc1nc2nonc2nc1N1CCCC1c1nccs1` (stereo unspecified), the figure is -8.2% (inactive).
On to `CCCOn1c(-n2nc(C)cc2C)nc2ccccc2c1=O`, for which the inhibition is -1.39% [at 20 µM] (inactive).
For `C=CCC(CC=C)(C(N)=O)c1ccccc1`, the inhibition was -29.7% (inactive).
Consider `O=C(NN1C(=O)C2C(C1=O)C1C=CC2C12CC2)c1ccccc1Cl` (stereo unspecified), for which the inhibition was -7.61% (inactive).
As for `COc1ccc(O)c(C=Nc2cc(C)on2)c1`, the inhibition was -25.7% (inactive).
As for `C[n+]1ccc(/C=C/c2c[nH]c3ccccc23)cc1`, the figure is 3.06% (inactive); as for `CC1(C)CC(=O)C(N=Nc2ccc(S(=O)(=O)N3CCCCCC3)cc2)=C(O)C1`, -26.5% (inactive).
The figure for `C/C=C/C(=O)Nc1ccc(N2CCN(c3ccc(C(F)(F)F)cn3)CC2)nc1` is -27.8% (inactive).
For the compound `CC(NC(=O)C(C)(C)C)C(c1cccs1)N1CCN(Cc2ccccc2)CC1` (stereo unspecified), the inhibition is -27.5% (inactive).
Consider `O=c1[nH][nH]c(C(F)(F)F)c1C=NCc1ccccc1Cl`, for which the inhibition is -7.43% [at 20 µM] (inactive).
The figure for `Cc1ccc(C(=O)NC(=S)Nc2ccc3[nH]c(=O)[nH]c3c2)cc1C` is -13.7% (inactive).
As to `CC(=O)c1sc(NC(=O)c2ccc(C)cc2)nc1C`, the inhibition was 26.4% [at 20 µM] (active).
Turning to `CC(=O)NC(C)c1nc2ccccc2n1Cc1ccccc1F` (stereo unspecified), the inhibition was 29.1% [at 20 µM] (active).
The figure for `O=C1CC(Cc2ccc(Cl)cc2)C(=O)N1c1cc(Cl)ccn1` (stereo unspecified) is 7.89% (inactive).
As for `Cc1c(Br)cc(C(=O)N2CCCCCC2)c(C)c1C`, the figure is -19.1% [at 20 µM] (inactive); as for `N#Cc1ccccc1NC(=O)COc1c(Br)cc(Br)c2cccnc12`, -14.7% (inactive).
The figure for `CC(C)(O)C#Cc1ncc(C(F)(F)F)cc1Cl` is -28.4% (inactive); for `CC(C)CCN1CCN(Cc2ccc(C(F)(F)F)cc2)CC1CCO` (stereo unspecified) it is -11.2% (inactive); for `O=C1CCCc2nn(-c3ccccc3)nc21` it is -13.3% [at 20 µM] (inactive).
As for `C=Cn1c(C(=O)O)ccc1-c1ccc(OC)cc1`, the inhibition was -9.46% (inactive).
As for `CC1=C[C@H]2Cc3cc(C)cc(C)c3S(=O)(=O)[C@@H]2C=C1`, the figure is -14.9% (inactive).
Consider `COC(=O)CCc1sc(Nc2ccc(Br)cc2)nc1-c1ccc(OC)cc1`, for which the inhibition is -10.8% (inactive).
Consider `CC1CCCC(C)N1/N=C/c1ccccc1OC(F)F` (stereo unspecified), for which the inhibition was -34.3% (inactive).
For `O=c1oc2ccccc2cc1-c1cn(-c2ccccc2)c(=S)[nH]1`, the inhibition was -34.3% (inactive).
As for `COc1cccc(/C=N/NC(=O)CNC(=O)c2ccc(S(=O)(=O)N3CCOCC3)cc2)c1OC`, the figure is -9.37% (inactive).
`CCOC(=O)CCCNC(=O)COC(=O)c1cc(Br)c(Br)s1`: the inhibition is -22.9% (inactive).
For `CC(C)C(=O)NCc1cc(-c2ccc(Cl)cc2)no1`, the inhibition is 2.24% (inactive).
Turning to `COc1cccc(OCc2cc(/C=N/NC(=O)c3nc(Cl)c(Cl)c(N)c3Cl)ccc2OC)c1`, the inhibition was -20.2% [at 20 µM] (inactive).
Regarding `OC(CNCC1CCCO1)Cn1c2ccc(Br)cc2c2cc(Br)ccc21` (stereo unspecified), the inhibition is 31.4% [at 20 µM] (active).
`Cc1ccc(C2(C(F)(F)F)N=C3Sc4cc(C)cc(C)c4N3C(=O)N2)cc1` (stereo unspecified): the inhibition was -11.5% [at 20 µM] (inactive).
For `CC(C)(C)C(=O)OCc1nc(-c2ccc(O)c(O)c2)cs1`, the inhibition was -19.6% (inactive).
On to `Cc1cc(C(=O)N2CCC(C(=O)O)CC2)c(C(F)(F)F)o1`, for which the inhibition is -9.96% (inactive).
As for `Cc1nnsc1C(=O)N/N=C/c1cccc(C(F)(F)F)c1`, the figure is 0.985% (inactive).
The figure for `CCOC(=O)/C(=C\c1ccc([N+](=O)[O-])cc1)C(=O)c1cc(C(C)=O)c(Nc2ccccc2)s1` is -2.4% (inactive).
`CC(C)c1cc(C(N)=O)c(NC(=O)c2cccc(COc3ccc(Br)cc3)c2)s1`: the inhibition was -15.1% [at 20 µM] (inactive).
As to `C=CCn1c(Cn2nnc3ccccc32)nnc1SCC(=O)N/N=C/c1cc(Br)cc(OC)c1O`, the inhibition is 1.52% [at 20 µM] (inactive).
As for `Cc1ccc(/C=C/C(=O)O)cc1S(=O)(=O)N1CCC(Cc2ccccc2)CC1`, the inhibition is -29.9% (inactive).
As to `COc1ccc(C(=O)Nc2c(Cl)cc(Cl)cc2C(=O)N2CCC(C)CC2)cc1`, the inhibition is -7.28% (inactive).
Take `O=C(O)C1C2CC2CN1C(=O)c1ccc(Cl)cc1Cl` (stereo unspecified): the inhibition was -14.1% (inactive).
In the case of `CCN(C(=O)CSc1nnc2ccccn12)C1CCS(=O)(=O)C1` (stereo unspecified), the inhibition was -27.8% (inactive).
The figure for `CC1=CC=CN2C1=NC(=O)CC2(C)C(=O)N(CC(=O)NC1CCCC1)c1ccccc1C` (stereo unspecified) is -22.6% (inactive).
